Measurements taken from PubChem BioAssay.
The source made the active and inactive calls. Unless noted, the rule behind the calls is not given here.

How the values were obtained:
[1] = test system: XIP peptide (Xip251-270) binding; test: small-molecule binders of XIP peptide, primary screen, biochemical, small-molecule microarray, fluorescence 635/667 nm, 0.1 µg/mL protein (AID 1182); settings: fluorescent protein binding, 635 nm, higher = more signal, called active from +8 up or from −8 down
XIP peptide (Xip251-270) = test: small-molecule binders of XIP peptide, primary screen, biochemical, small-molecule microarray, fluorescence 635/667 nm, 0.5 µg/mL protein (AID 1183); settings: small-molecule microarray binding, fluorescence 635 nm; higher = more signal
[2] = Plasmodium falciparum growth inhibition, primary screen, strain 3D7, DAPI fluorescence, 100 nL (AID 1184);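 note: parasites grown inside human red blood cells in medium with human serum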; settings: P. falciparum 3D7 growth, 3 d, higher = more signal
[3] = target: Homeobox protein Hox-A13 (Mus musculus) (UniProt Q62424); test: inhibitors of HoxA13-DNA binding, primary screen, biochemical, fluorescence polarization, labeled oligonucleotide (AID 1185); settings: 15 min, higher = more signal, called active from +8 up or from −8 down
Sequence of Homeobox protein Hox-A13 (Mus musculus) (Q62424 whole entry, looked up): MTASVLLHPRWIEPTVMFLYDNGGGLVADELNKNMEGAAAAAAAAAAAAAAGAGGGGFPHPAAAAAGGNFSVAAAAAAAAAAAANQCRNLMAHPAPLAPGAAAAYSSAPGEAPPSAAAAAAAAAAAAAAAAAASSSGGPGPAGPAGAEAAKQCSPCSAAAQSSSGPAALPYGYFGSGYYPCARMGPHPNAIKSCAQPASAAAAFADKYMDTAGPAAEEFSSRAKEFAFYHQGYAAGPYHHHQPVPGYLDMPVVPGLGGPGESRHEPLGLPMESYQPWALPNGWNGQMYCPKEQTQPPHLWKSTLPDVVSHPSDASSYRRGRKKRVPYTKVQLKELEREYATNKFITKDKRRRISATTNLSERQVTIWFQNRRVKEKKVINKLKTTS

[4] = inhibitors of hydroxyurea-induced Chk1 phosphorylation, primary screen, imaging, HeLa, phospho-Chk1 antibody, percent positive cells (AID 1186); settings: hydroxyurea-induced phospho-Chk1 immunofluorescence imaging, higher = more signal
[5] = inhibitors of hydroxyurea-induced Chk1 phosphorylation, primary screen, imaging, HeLa, phospho-Chk1 nuclear intensity (AID 1187); settings: hydroxyurea-induced phospho-Chk1 immunofluorescence imaging, higher = more signal

SMILES | composite z-score [1] | composite z-score (XIP peptide (Xip251-270)) | z-score [2] | z-score [3] | z-score [4] | z-score [5]
Cc1ccc(S[C@]2(C(=O)NCc3ccccc3)CC(=O)N(Cc3cc(C(F)(F)F)cc(C(F)(F)F)c3)[C@@H]2c2ccc(CO)cc2I)cc1 | 1.16 (inactive) | -0.474 | -0.261 | -1.82 (inactive) | 0.0563 (inactive) | 0.249 (inactive)
CO[C@H]1O[C@H](CO)[C@@H](OC(=O)CCc2ccccc2)[C@H](OC(=O)c2cc3ccccc3[nH]2)[C@H]1OC(=O)c1cc2ccccc2[nH]1 | 0.983 (inactive) | 0.637 | -1.03 | -0.797 (inactive) | -0.616 (inactive) | -1.27 (inactive)
COCCCNC(=O)[C@@]1(c2ccc([N+](=O)[O-])cc2)CC(=O)N(C(C)C)[C@@H]1c1ccc(CO)cc1 | -1.3 (inactive) | 0.64 | 0.382 | -0.803 (inactive) | 0.0991 (inactive) | 0.621 (inactive)
CCN(CC)c1ccc(N2CC=CC34O[C@@H]5/C=C\CCC(C)OC(=O)C5[C@H]3C(=O)N(C(C)CO)[C@@H]4C2=O)cc1 (some centres undefined) | -0.187 (inactive) | 0.56 | 0.2 | -5.38 (inactive) | -0.713 (inactive) | -0.257 (inactive)
CCOC(=O)C1=C[C@@H](c2ccccc2)N(S(=O)(=O)c2ccc(C)cc2)[C@H]1c1ccccc1 | 0.598 (inactive) | 0.303 | -0.346 | 0.0724 (inactive) | 0.667 (inactive) | 0.529 (inactive)
COc1ccc(C(=O)Nc2cccc(CN3C(=O)[C@@]4(O[C@@H](CC(=O)N(CCO)Cc5ccccc5)[C@H]([Si](C)(C)c5ccc(OC)cc5)[C@H]4C)c4ccccc43)c2)cc1 | 1.31 (inactive) | 0.442 | -2.54 | -0.674 (inactive) | -1.43 (inactive) | -0.643 (inactive)
NC(=O)[C@H]1[C@@H]2C(=O)O[C@@H](c3ccccc3)[C@@H](c3ccccc3)N2[C@@H](c2ccc(O)cc2)[C@]12C(=O)Nc1ccc(C#CC3=CCCCC3)cc12 | 0.875 (inactive) | -0.0283 | -0.88 | -1.08 (inactive) | -0.165 (inactive) | -0.348 (inactive)
[N-]=[N+]=NCc1ccccc1[C@H]1OC(c2ccc(OCCCO)cc2)=N[C@@]1(CCS(=O)(=O)c1ccccc1)C(=O)NCc1ccccc1 | -0.165 (inactive) | 0.68 | -2.28 | -0.495 (inactive) | -0.189 (inactive) | 0.283 (inactive)
O=C1OCCC/C=C\[C@H]2OC34C=CCN(c5ccc6ccccc6c5)C(=O)[C@H]3N(CCCO)C(=O)[C@@H]4C12 (some centres undefined) | 0.0317 (inactive) | 0.481 | 0.267 | -5.72 (inactive) | 1.41 (inactive) | 0.656 (inactive)
CC(C)C[C@@H]1NC(=O)[C@@]23C(=O)N[C@@H](Cc4ccccc4)C2[C@H](C)[C@@]2(C)O[C@H]2C3/C=C/C/C=C\CNC(=O)[C@@H](C)NC1=O (some centres undefined) | 0.772 (inactive) | 0.649 | -1.65 | -4.91 (inactive) | -0.674 (inactive) | -0.734 (inactive)
COCCOC(=O)N1C(=O)[C@@]2(c3cc(C#CCC(C(=O)OC)C(=O)OC)ccc31)[C@H](C(=O)NC[C@H](O)c1ccccc1)[C@H]1C(=O)O[C@H](c3ccccc3)[C@H](c3ccccc3)N1[C@@H]2c1ccc(O)cc1 | 0.363 (inactive) | 0.724 | -1.84 | -1.61 (inactive) | -0.129 (inactive) | -0.117 (inactive)
C[C@]1(C(=O)O)c2ccccc2C(=O)N(Cc2ccc(OC(F)(F)F)cc2)[C@H]1c1ccc(CO)cc1 | -0.336 (inactive) | -1.05 | 0.465 | -4.09 (inactive) | -0.159 (inactive) | -0.344 (inactive)
C=C(COC)C(=O)CC[C@H](OC(=O)c1cccnc1)c1ccc(CO)o1 | 0.0246 (inactive) | 0.193 | 0.535 | -4.81 (inactive) | 0.169 (inactive) | -0.143 (inactive)
COC(=O)C(CC#Cc1ccc2c(c1)[C@]1(C(=O)N2)[C@H](C(=O)Nc2nc3ccccc3s2)[C@H]2C(=O)O[C@H](c3ccccc3)[C@H](c3ccccc3)N2[C@@H]1c1ccc(OCCO)cc1)C(=O)OC | 3.13 (inactive) | 0.771 | -2.1 | 0.713 (inactive) | 0.0974 (inactive) | 0.531 (inactive)
COc1ccc(CCNC(=O)[C@@]2(Cc3ccccc3I)c3ccccc3C(=O)N(Cc3ccccc3Cl)[C@H]2c2ccc(CO)cc2)cc1 | 0.71 (inactive) | 0.765 | -1.23 | -3.36 (inactive) | 0.207 (inactive) | -0.304 (inactive)
CC(C)N1CC=CC23O[C@@H]4/C=C\CCCOC(=O)C4[C@H]2C(=O)N(CCCCCCO)[C@@H]3C1=O (some centres undefined) | 1.15 (inactive) | -0.853 | -0.064 | -5.14 (inactive) | -0.765 (inactive) | -0.0806 (inactive)
COCC1C2CC[C@H]3C(OCc4ccc(OC)cc4)OC[C@]4(C)[C@H]3C2=C(CN4C(=O)OC(C)(C)C)[C@H](C)C1COC (some centres undefined) | -0.272 (inactive) | 0.682 | -0.821 | -4.09 (inactive) | -0.615 (inactive) | -0.719 (inactive)
[N-]=[N+]=Nc1ccccc1C[C@]1(C(=O)NCc2ccccc2)COC(c2ccc(OCCCO)cc2)=N1 | 0.261 (inactive) | 0.651 | -2.38 | -5.36 (inactive) | -0.364 (inactive) | -0.571 (inactive)
O=C(N1CCOCC1)[C@@]1(CCS(=O)(=O)c2ccccc2)N=C(c2ccc(OCCCO)cc2)O[C@H]1c1ccccc1 | 1.79 (inactive) | 0.747 | -1.39 | -5.53 (inactive) | 0.0192 (inactive) | 0.249 (inactive)
COCCOC(=O)N1C(=O)[C@@]2(c3cc(C#CC4(O)CCCCCC4)ccc31)[C@H](c1ccc(OCCO)cc1)N1[C@H](c3ccccc3)[C@H](c3ccccc3)OC(=O)[C@H]1[C@@H]2C(=O)Nc1nc2ccccc2s1 | 0.284 (inactive) | 0.78 | -0.726 | 1.07 (inactive) | 0.218 (inactive) | 0.561 (inactive)
Cc1ccccc1C(O)C1C=CC2C(=O)NC(=O)C2N1Nc1ccc(Cl)cc1Cl (centres undefined) | 3.24 (inactive) | 0.693 | 0.254 | -5.08 (inactive) | 0.165 (inactive) | -0.016 (inactive)
COc1ccc(C#Cc2ccc3c(c2)[C@]2(C(=O)N3)[C@H](C(=O)N3CCCCCCC3)[C@H]3C(=O)O[C@H](c4ccccc4)[C@H](c4ccccc4)N3[C@@H]2c2ccc(O)cc2)cc1 | 2.34 (inactive) | 0.755 | -1.56 | 0.625 (inactive) | -0.25 (inactive) | -0.372 (inactive)
CN1C(=O)[C@@]2(Cc3ccccc3)N=C(c3ccc(OCCCO)cc3)O[C@H]2c2ccccc21 | 1.11 (inactive) | 0.687 | -2.26 | -4.01 (inactive) | -0.632 (inactive) | -0.864 (inactive)
COCCOC(=O)N1C(=O)[C@@]2(c3cc(C#CCCO)ccc31)[C@H](C(=O)N1CCCCCCC1)[C@H]1C(=O)O[C@H](c3ccccc3)[C@H](c3ccccc3)N1[C@@H]2c1ccccc1OCCO | 0.867 (inactive) | 0.6 | -2.18 | 3.5 (inactive) | 0.204 (inactive) | 0.606 (inactive)
COc1ccc(C#Cc2ccc3c(c2)[C@]2(C(=O)N3)[C@H](C(=O)Nc3nc4ccccc4s3)[C@H]3C(=O)O[C@H](c4ccccc4)[C@H](c4ccccc4)N3[C@@H]2c2ccccc2OCCO)cc1 | 0.416 (inactive) | 0.598 | -2.21 | -0.889 (inactive) | -0.347 (inactive) | -0.392 (inactive)
[N-]=[N+]=NCc1ccccc1[C@H]1OC(c2ccc(OCCCO)cc2)=N[C@@]1(Cc1ccccc1)C(=O)NCCN1CCOCC1 | 0.0723 (inactive) | 0.816 | -2.28 | -0.974 (inactive) | -0.0389 (inactive) | 0.306 (inactive)
C=CCC(OC(C)=O)[C@@H]1[C@@H](N(Cc2ccc(-c3ccccc3)cc2)C(=O)Cc2ccc(F)cc2)c2cc(OCCCO)ccc2N1C(=O)Cc1ccc2ccccc2c1 (some centres undefined) | -0.632 (inactive) | 0.233 | -1.3 | -1.5 (inactive) | 0.433 (inactive) | -0.048 (inactive)
C=CCC(OC(C)=O)[C@@H]1[C@@H](N(Cc2cccc3ccccc23)C(=O)c2ccc(-c3ccccc3)cc2)c2cc(OCCCO)ccc2N1C(=O)c1ccc(-c2ccccc2)cc1 (some centres undefined) | -0.303 (inactive) | -0.811 | 0.579 | -1.17 (inactive) | 0.492 (inactive) | 0.0424 (inactive)
O=C(CS)NCCCCCNC(=O)[C@@H]1C[C@@H]2C(=O)N[C@@H](Cc3ccccc3)C(=O)N2[C@@H]1c1cccc(OCCO)c1 | 0.74 (inactive) | 0.77 | -0.0054 | -2.89 (inactive) | 0.341 (inactive) | 0.581 (inactive)
